Assay outcomes (PubChem BioAssay)
FBPA coupling cs = qHTS Assay for Inhibitors of Fructose-1,6-bisphosphate Aldolase from Giardia Lamblia: Coupling assay counterscreen | coupling enzyme system counterscreen, AmpLite Red fluorescence | activity change, negative = inhibition, % at 58.2 µM, hits read low | 290,000 tested, 0.67% active | AID 2472, 2010; in the data active = activity change below about -30%
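Fluorescence at 525 nm excitation and 598 nm emission measured inhibition of the coupled detection system without aldolase. Compounds (at 57.5 uM final) were preincubated 10 min at room temperature with coupling enzyme reagent before a 20 min substrate/AmpLite Red step.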
KDM4E inh = qHTS Assay for Inhibitors of Human Jumonji Domain Containing 2E (JMJD2E); Lysine-specific demethylase 4E (Homo sapiens), B2RXH2; JMJD2E catalytic domain, FDH-coupled NADH fluorescence (FDH is formaldehyde dehydrogenase); Potency, µM (series often up to 57.1 µM), inactives show at the highest dose activity change, negative = inhibition, hits mostly inhibitors; 230,000 tested, 1.6% active; active = well fitted inhibition curve with a large enough effect, not every such curve was filed as active; inconclusive = small, poorly fitted or top-dose-only effect, or another doubt; inactive = no such curve, though single readings can be large or run the other way;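 note: potency is the fitted concentration of half-maximal effect; 0% = wells with enzyme and -100% = buffer wells without enzyme; nearly all actives have a fitted effect of over 50% in size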
Sfp PPTase inh = qHTS Assay for Inhibitors of Bacillus subtilis Sfp phosphopantetheinyl transferase (PPTase); 4'-phosphopantetheinyl transferase ffp (Bacillus subtilis), Q9F4F7; Biochemical Sfp PPTase activity, qHTS; Potency, µM, for inactives: largest response in the series, negative = inhibition, hits mostly inhibitors; 310,000 tested, 3.5% active; AID 1490, 2009;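 note: the enzyme is Sfp with the accession as filed and its product quenches rhodamine fluorescence; potency is the fitted concentration of half-maximal effect; 0% = enzyme reaction without inhibitor and -100% = no enzyme wells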
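After 15 min at room temperature with compound, 15 nM Sfp received 5 uM rhodamine-CoA plus 12.5 uM BHQ-2-ybbR (50 mM Hepes pH 7.6, 10 mM MgCl2). Rate came from the fluorescence difference over 30 min, ex 525/em 598 nm.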
NPSR antagonist = qHTS Assay for Antagonists of the Neuropeptide S Receptor: cAMP Signal Transduction; Q6W5P4; CHO-NPSR cells, cAMP TR-FRET, antagonist mode; Potency, µM (highest dose often 38.3 µM), without a hit: top-dose activity change, negative = inhibition, most hits filed as inhibitors; 220,000 tested, 1% active; AID 1461, 2008; note: potency is the fitted concentration of half-maximal effect; nearly all actives have a fitted effect of over 50% in size
Target sequence (Q6W5P4 whole entry, looked up): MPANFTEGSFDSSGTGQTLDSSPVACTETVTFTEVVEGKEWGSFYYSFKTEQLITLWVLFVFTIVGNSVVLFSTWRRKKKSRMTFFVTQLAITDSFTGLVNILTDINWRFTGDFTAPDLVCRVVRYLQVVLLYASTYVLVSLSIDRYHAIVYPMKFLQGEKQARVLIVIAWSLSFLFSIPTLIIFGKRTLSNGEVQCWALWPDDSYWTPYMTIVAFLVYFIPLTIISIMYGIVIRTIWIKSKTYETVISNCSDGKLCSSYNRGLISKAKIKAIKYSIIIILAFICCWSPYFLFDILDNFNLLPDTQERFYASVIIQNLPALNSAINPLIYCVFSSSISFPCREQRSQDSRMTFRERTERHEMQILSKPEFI
GoLoco inh red = qHTS Assay for Inhibitors of RGS12 GoLoco Motif Activity (Red Fluorophore) | Guanine nucleotide-binding protein G(i) subunit alpha-1 (Homo sapiens), P63096 | Gai1:RGS12 GoLoco peptide FP, rhodamine, 10 min | Potency, µM (doses to about 61.6 µM), inactives show at the highest dose activity, negative = inhibition, usual class: inhibitors | 230,000 tested, 0.44% active | AID 880, 2007; active = well fitted inhibition curve with a large enough effect, not every such curve was filed as active; inactive = no such curve, though single readings can be large or run the other way; note: potency is the fitted concentration of half-maximal effect; nearly all actives have a fitted effect of over 30% in size
Target sequence (P63096 whole entry, looked up): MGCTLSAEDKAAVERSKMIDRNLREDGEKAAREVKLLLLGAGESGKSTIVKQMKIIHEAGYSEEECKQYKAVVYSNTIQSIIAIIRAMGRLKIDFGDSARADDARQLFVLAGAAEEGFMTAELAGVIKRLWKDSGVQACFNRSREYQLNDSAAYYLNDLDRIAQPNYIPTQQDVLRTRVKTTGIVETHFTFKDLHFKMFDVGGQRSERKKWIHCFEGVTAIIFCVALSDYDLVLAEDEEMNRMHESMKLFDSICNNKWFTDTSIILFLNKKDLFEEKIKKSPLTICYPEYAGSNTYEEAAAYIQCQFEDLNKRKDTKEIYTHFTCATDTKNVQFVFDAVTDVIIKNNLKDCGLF
ALDH1A1 block = qHTS Assay for Inhibitors of Aldehyde Dehydrogenase 1 (ALDH1A1); Aldehyde dehydrogenase 1A1 (Homo sapiens), P00352; Purified ALDH1A1, NADH fluorescence, propionaldehyde substrate; Potency, µM (highest dose often 75.3 µM), without a hit: at the highest dose activity, negative = inhibition, most hits filed as inhibitors; 220,000 tested, 7.3% active; AID 1030, 2008; active = well fitted inhibition curve with a large enough effect, not every such curve was filed as active; inconclusive = small, poorly fitted or top-dose-only effect, or another doubt; inactive = no such curve, though single readings can be large or run the other way;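 note: potency is the fitted concentration of half-maximal effect; plate controls were no enzyme wells and a reference inhibitor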
Active calls of the source: *; ? = inconclusive; . = no result shown; ! = repeats disagree; [ ] = dose if it differs, or a comment. Most compounds without a hit are left out; they make up all but 8.5% or so of the library. Unless noted, calls come from the whole dose curve; as a rule, active = well fitted curve in the direction sought with a large enough effect; inconclusive = small, poorly fitted or top-dose-only effect, or another doubt; inactive = no such curve, though single readings can be large; an effect the other way counts as inactive or inconclusive. Unless noted, % is set by controls: 0 for no effect and ±100 for the full control effect.

SMILES	FBPA coupling cs	KDM4E inh	Sfp PPTase inh	NPSR antagonist	GoLoco inh red	ALDH1A1 block
CCOCC(=O)Nc1ccc(S(=O)(=O)NCCc2ccccc2)cc1	0	-3%	11%	-6%[46.1 µM]	1%	10µM*
COc1ccc(N2CSC3=C(C#N)C(c4ccc(OC)c(OC)c4)CC(=O)N3C2)c(OC)c1 (stereo not given)	-43*	-24%	3.2µM*	-3%[46.1 µM]	-32%	11µM*
Cc1ccc(C)c(NC(=S)NC(NC(=O)N(C)C)C(Cl)(Cl)Cl)c1 (stereo not given)	0	1%	10%	-19%[46.1 µM]	-3%	?
Cc1ccc(C(=O)NCC(=O)NCC(=O)OCC(=O)c2ccc([N+](=O)[O-])cc2)cc1	2	-1%	-54%	2%[46.1 µM]	-3%	1µM*
COc1cc(C)c(C)cc1S(=O)(=O)N1CCN(Cc2ccccc2)CC1	0	-4%	6%	-15%[46.1 µM]	1%	?
Cc1c(NC(=S)N/N=C/c2ccc(Br)cc2)c(=O)n(-c2ccccc2)n1C	0	2%	18%	13%	-3%	.
COc1cc(OC)c2c(=O)cc(-c3ccccc3)oc2c1	4	?	10%	-17%	11%	?
Cc1ccc(C2(C)NC(=O)N(CC(=O)NC(=O)NC(C)(C)C)C2=O)cc1 (stereo not given)	2	.	-2%	.	.	.
CC1CCC2(CC1)NC(=S)N(C(C)(C)C)N2 (stereo not given)	2	?	35µM*	-21%	7%	.
CCOc1ccc2nc(NC3=NC(c4ccc(OC)cc4)CC(=O)N3)nc(C)c2c1 (stereo not given)	0	?	22µM*	-16%[46.1 µM]	52%	?
Cc1ccc(S(=O)(=O)N/N=C/c2cc(Br)c(C)o2)cc1	8	-23%	-28%	2%[46.1 µM]	-22%	5.6µM*
Nc1cc(-c2ccc(Cl)cc2)nn1-c1ccccc1	3	?	3%	-2%	7%	6%
O=C(CN1CCN(c2ccccn2)CC1)NC1CCCC1	3	3%	4%	5%[46.1 µM]	3%	25µM*
O=C(/C=C/c1ccccc1)N/C(=C/c1ccccc1)C(=O)N1CCCCC1	2	-13%	-8%	-15%[46.1 µM]	.	14µM*
COc1cc(OC)c(S(=O)(=O)Nc2ccccc2N2CCCCC2)cc1NC(C)=O	2	6%	13%	2%	11%	.
CCCOc1ccc(C(=O)NC(=S)NNC(=O)c2c(-c3ccccc3)noc2C)cc1	23	11µM*	12%	41%	11%	.
Cc1ccc2[nH]c3c(c2c1)CN(C(=O)CN1CCN(c2ccccn2)CC1)CC3	-10	-24%	-12%	8%[7.67 µM]	10%	10µM*
Cn1ncc(Cl)c1C(=O)N/N=C/c1cccc(OC2CSC2)c1	-40*	-8%	7%	-18%	12%	6%
O=C(CSc1ccsc1[N+](=O)[O-])N1CCN(c2ccccc2)CC1	1	-1%	-7%	-3%	12%	?
COc1cccc(Cn2c(=O)c(-c3cccc(Cl)c3)nc3cncnc32)c1	-3	.	-16%	.	6%	-8%
O=C(NCCNc1ccc([N+](=O)[O-])cc1C(F)(F)F)c1ccccc1	3	-4%	5%	-18%	4%	10µM*
Cc1ccc(C2=NN=C(NC(=O)CSc3nnc4c5ccccc5n(C)c4n3)SC2)cc1	1	-1%	3%	6%	-5%	?
CC1=CC(C)C2C(=O)N(O)C(=O)C2C1 (stereo not given)	1	4%	12%	-3%[46.1 µM]	10%	14µM*
COCCCn1c(=O)c2ccccc2n(Cc2cc(C(=O)OC)ccc2OC)c1=O	2	.	-1%	.	.	.
CCOC(=O)c1ccc(NC(=O)CC2SCCNC2=O)cc1 (stereo not given)	1	1%	8%	3%[46.1 µM]	3%	13µM*
SMILES	FBPA coupling cs	KDM4E inh	Sfp PPTase inh	NPSR antagonist	GoLoco inh red	ALDH1A1 block
C=C(CC)C(=O)c1ccc(OCC(=O)O)c(Cl)c1Cl	12	-10%	20µM*!	?	-20%	14µM*!
COc1ccc(CC(=O)Nc2nccs2)cc1OC	5	5%	5%	12%	12%	15%
C=CCSC1=C(C#N)C(c2ccccc2)CC(=O)N1 (stereo not given)	-4	1%	-29%	-11%[46.1 µM]	12%	?
COc1ccc(CNC(=O)Cc2cn(C)c3ccccc23)c(OC)c1	-21	.	-1%	.	.	.
COc1cc(Cl)ccc1NC(=S)N(CCCN1CCOCC1)Cc1cn(C)c2ccccc12	-3	-2%	11µM*	-24%	-4%	?
CCOC(=O)C1=C(CSc2nc(CC)c(C)cc2C#N)OC(N)=C(C#N)C1c1ccc(OC)cc1 (stereo not given)	-7	-2%	7.9µM*	-19%[46.1 µM]	30%	?
CN(C)S(=O)(=O)c1cccc(-c2nn(-c3ccccc3)cc2/C=C2\SC(=S)NC2=O)c1	0	-12%	?	7.9µM*	20%	0%
Fc1cc(F)c(F)c(SCCc2ccncc2)c1F	-25	?	?	4%[46.1 µM]	13%	7.9µM*
C/C(=N\NC(=O)c1ccccn1)c1ccc(C(=O)O)s1	-5	-1%	13µM*	6%	8%	10µM*
COc1ccc(NC(=O)COc2ccccc2)cc1Cl	1	.	19%	.	.	.
COc1cc(/C=c2/sc3nc(-c4ccccc4)c(-c4ccccc4)n3c2=O)cc(OC)c1OC	0	-3%	17%	-1%	13%	?
O=C(CCl)N(c1ccccc1)C1CCS(=O)(=O)C1 (stereo not given)	2	4%	13%	-1%	-7%	0.063µM*
CC1(C)CC(=O)C2=C(C1)Nc1ccccc1N(C(=O)C1CC1)C2c1ccco1 (stereo not given)	-2	-7%	-26%	-3%	8%	?
Cc1cccc(NS(=O)(=O)c2cc(C(=O)NCCC3=CCCCC3)ccc2Cl)c1	0	2%	-7%	?	-3%	-7%
